# An excerpt weighted towards active compounds, which were near 0.5% of everything screened.
# E coli growth-1 = E. coli growth inhibition. Escherichia coli growth, OD600, 23 h; stronger effect = lower value. OD600 absorbance (concentration not given with the values). actives 0.21% (n = 330,000). AID 1053175;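 active means OD600 absorbance below the run mean of sample wells minus 3.6 SD, in any replicate, cut at about 0.56 in these data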
# Tat export inh = E. coli Tat transport inhibition; actives 0.036% (n = 340,000); E. coli MC4100 TorA-mCherry Tat export, fluorescence; AID 488895; inhibition, % at 10 µM;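 active means mean replicate inhibition at least 50% and at least half of replicates individually reaching 50%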;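 further: exported cargo escapes ClpAP degradation while cytoplasmic cargo is degraded and loses fluorescence; 0% = median of neutral control wells and 100% = median of NaSCN control wells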
# AddAB inh = less growth of phage-infected E. coli with AddAB; inhibition, % at 11.9 µM; AID 435030; actives 0.29% (n = 330,000); E. coli expressing H. pylori AddAB, absorbance growth; in the data active means inhibition above about 12%;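 further: 0% = vehicle wells of infected cells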
# phage Ecoli inh = E. coli growth loss with phage present | growth absorbance | inhibition, % at 11.9 µM | actives 0.26% (n = 360,000) | AID 651602; in the data active means inhibition above about 11%
# E coli growth-2 = bacterial growth inhibition, counter-screen for AddAB inhibitors; E. coli V3065 growth, OD600 absorbance, 18 h; inhibition, % at 11.9 µM; actives 0.27% (n = 330,000); AID 449728;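 active means inhibition above the campaign's mean inhibition across all tested compounds plus 3 SD, cut at about 9.9% in these data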;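 further: uninfected addAB+ strain grown without phage in ampicillin broth; 0% = DMSO wells and 100% = ciprofloxacin 0.95 µg/ml wells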
# AddAB conf = growth loss of T4-infected E. coli expressing H. pylori AddAB, confirmed; E. coli V3065 expressing H. pylori AddAB, T4 phage, OD; T4 phage with gene 2 nonsense mutations; inhibition, % at 11.9 µM; actives 64% (n = 880); AID 488942; shares compounds with AddAB inh;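 active means mean inhibition above a set limit taken from the earlier primary screen, cut at about 13% in these data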;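 further: higher means less bacterial growth since AddAB block lets phage replicate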
# RecBCD counter = counter-screen: growth loss of RecBCD+ E. coli with mutant T4 phage; actives 73% (n = 880); E. coli V66 + mutant T4 phage, OD growth; inhibition, % at 11.9 µM; shares compounds with AddAB inh;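 active means mean inhibition above the mean of solvent-only control wells plus 3 SD, cut at about 4% in these data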;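 further: optical density read after an 18 h incubation at 37 °C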
# Bact viability = reduces bacterial viability, AddAB inhibitor counter-screen; inhibition, % at 11.9 µM; actives 35% (n = 880); shares compounds with AddAB inh; absorbance (AddAB counterscreen); AID 488956; in the data active means inhibition above about 25%
# RecBCD conf = confirmation: growth loss of phage-infected RecBCD+ E. coli (RecBCD inhibitor screen) | E. coli V66 + T4 2- phage, growth OD | actives 45% (n = 890) | shares compounds with phage Ecoli inh | inhibition, % at 11.9 µM;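 active means mean inhibition over triplicates exceeding the hit threshold derived in the original primary screen, cut at about 11% in these data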
# Ecoli viability = inhibits E. coli viability, flagging RecBCD hits as nonselective. absorbance (OD) growth. shares compounds with phage Ecoli inh. actives 29% (n = 890). inhibition, % at 11.9 µM; in the data active means inhibition above about 20%;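 further: E. coli strain V66 grown with compound alone and no phage infection; 0% = bacteria with DMSO vehicle only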
# AddAB phage OD = growth loss of phage-infected AddAB E. coli, RecBCD counter-screen; actives 45% (n = 890); AID 651984; E. coli expressing H. pylori AddAB + T4 phage, OD growth; gene 2 mutant T4, recBCD-deleted host; shares compounds with phage Ecoli inh; inhibition, % at 11.9 µM;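 active means mean inhibition above the solvent-only control wells' mean plus 3 SD, cut at about 22% in these data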;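 further: higher means less bacterial growth from phage killing when AddAB is blocked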
# Numbers without * were called inactive; i = inactive; / = not tested or not shown; ! = a repeat was not active.
SMILES,E coli growth-1,Tat export inh,AddAB inh,phage Ecoli inh,E coli growth-2,AddAB conf,RecBCD counter,Bact viability,RecBCD conf,Ecoli viability,AddAB phage OD
CC[C@H]1OC(=O)[C@H](C)[C@@H](O[C@H]2C[C@@](C)(OC)[C@@H](O)[C@H](C)O2)[C@H](C)[C@@H](O[C@@H]2O[C@H](C)C[C@H](N(C)C)[C@H]2O)[C@](C)(O)C[C@@H](C)C(=O)[C@H](C)[C@@H](O)[C@]1(C)O,/,39,22*,27*,20*,45*,17*,18,19*,20*,32*
CCCCCCNC(=O)c1cn(CC)c2cc(N3CCN(C)CC3)c(F)cc2c1=O,0.067*,79*,98*,98*,97*,101*,100*,101*,101*,102*,101*
COc1cc(C=NNC(=O)c2ccc(Cn3cc(Br)c([N+](=O)[O-])n3)o2)cc(OC)c1O,0.68,/,/,/,/,/,/,/,/,/,/
O=C(Nc1nnc(-c2cccs2)o1)c1cccc(C(F)(F)F)c1,0.5*,16,21*,96*,13*,16*,14*,12,9,8,17
O=C(Nc1ccc(S(=O)(=O)N2CCOCC2)cc1)c1ccc([N+](=O)[O-])o1,0.66,-12,6,6,4,/,/,/,/,/,/
CS(=O)(=O)Nc1ccc(C(=O)NCC2CCCO2)cc1 (stereo not drawn),0.73,0,2,1,1,/,/,/,/,/,/
CCC(C)NC(=O)c1cn(CC)c2cc(N3CCN(C)CC3)c(F)cc2c1=O (stereo not drawn),0.075*,/,99*,94*,95*,100*,99*,100*,99*,99*,100*
CC1COc2c(N3CCN(C)CC3)c(F)cc3c(=O)c(C(=O)O)cn1c23 (stereo not drawn),0.061*,117*,99*,98*,98*,100*,100*,101*,101*,102*,102*
NS(=O)(=O)c1ccc(N=Nc2ccc(O)c3ncccc23)cc1,0.7,-2,6,1,4,/,/,/,/,/,/
CC(NC(=O)CCNC(=O)c1ccco1)c1ccccc1 (stereo not drawn),0.7,-2,1,2,1,/,/,/,/,/,/
COc1cc(C2/C(=C(\O)c3ccc4c(c3)OCCO4)C(=O)C(=O)N2c2nnc(C)s2)cc(OC)c1OC (stereo not drawn),0.71,7,3,4,1,/,/,/,/,/,/
Oc1c(C(c2cccs2)N2CCN(c3ccccc3)CC2)ccc2cccnc12 (stereo not drawn),/,/,12,/,9,/,/,/,/,/,/
CCOC(=O)c1cn(CC)c2cc(N3CCN(C)CC3)c(F)cc2c1=O,0.068*,2,99*,27*,97*,102*,19*,100*,11*,12,89*
Cc1cc(C)c(S(=O)(=O)C(C)C)c(=O)[nH]1,0.68,2,5,3,1,/,/,/,/,/,/
Cc1cc(C)c2c(N=NN(C)C)[nH]nc2n1,0.58,2,39*,14*,78*,97*,8.6*,54*,12*,12,70*
CCC(C)=NNC(=O)CNC(=O)c1ccc(Cl)cc1Cl,0.71,/,/,/,/,/,/,/,/,/,/
CC(=O)NC(c1ccccc1)c1cc(Cl)c2cccnc2c1O (stereo not drawn),0.63,23,17*,13*,18*,11,15*,4,5,9,10
COC(=O)C1=C(C(=O)OC)C2N(C)c3ccc(OC)cc3[C@@]23CC(C(=O)OC)N=C3N1 (stereo partly drawn),0.65,/,/,/,/,/,/,/,/,/,/
CS(=O)(=O)c1ccc([C@@H](O)[C@@H](CO)NC(=O)C(Cl)Cl)cc1,/,15,29*,27*,29*,10,27*,0,35*,25*,6
